# PMC7862700, “An all-to-all approach to the identification of sequence-specific readers for epigenetic DNA modifications on cytosine”
# Tests used:
# Assay in all cases: DAPPL (digital affinity profiling via proximity ligation, sequencing); 10 mM Tris-HCl pH 7.5, 50 mM NaCl, 1 mM DTT, 4% glycerol, room temperature, 30 min; GST-TFs on glutathione beads, 16-mer random dsDNA library, 0.1% formaldehyde crosslink after washing; high values mean tight binding
# Conditions in all cases: protein: recombinant; tags: N-terminal GST; dsDNA, one strand shown
# FEV = molecular target: T1, FEV (Homo sapiens, UniProt Q99581 1-238)
# T1 sequence: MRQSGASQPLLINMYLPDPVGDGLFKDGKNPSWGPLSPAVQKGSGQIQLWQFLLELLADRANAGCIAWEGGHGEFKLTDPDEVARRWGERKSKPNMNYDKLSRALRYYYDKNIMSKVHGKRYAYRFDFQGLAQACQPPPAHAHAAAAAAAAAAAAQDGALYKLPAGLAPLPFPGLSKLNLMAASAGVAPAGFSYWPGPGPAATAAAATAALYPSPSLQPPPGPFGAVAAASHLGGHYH
# Summary of the method: (§1)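 Sequencing on an Illumina NextSeq500 followed washing, crosslinking with 0.1% formaldehyde, proximity ligation (BsaI/T4 ligase, 1 h, 37 °C) and PCR amplification of pools that had been incubated for 30 min at room temperature with 200 nmole of a random double-stranded 16-mer DNA library in Tris/NaCl/DTT/glycerol buffer. Each pool held DNA-barcoded human transcription factors, expressed in yeast as GST fusions and captured on glutathione beads, plus a tag-only sample. Binding signal is a hexamer's read frequency for a factor divided by its frequency in the tag-only sample.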
# ETV5 = ETV5 (Homo sapiens, UniProt P41161 1-510)
# Sequence of ETV5 (P41161 whole entry): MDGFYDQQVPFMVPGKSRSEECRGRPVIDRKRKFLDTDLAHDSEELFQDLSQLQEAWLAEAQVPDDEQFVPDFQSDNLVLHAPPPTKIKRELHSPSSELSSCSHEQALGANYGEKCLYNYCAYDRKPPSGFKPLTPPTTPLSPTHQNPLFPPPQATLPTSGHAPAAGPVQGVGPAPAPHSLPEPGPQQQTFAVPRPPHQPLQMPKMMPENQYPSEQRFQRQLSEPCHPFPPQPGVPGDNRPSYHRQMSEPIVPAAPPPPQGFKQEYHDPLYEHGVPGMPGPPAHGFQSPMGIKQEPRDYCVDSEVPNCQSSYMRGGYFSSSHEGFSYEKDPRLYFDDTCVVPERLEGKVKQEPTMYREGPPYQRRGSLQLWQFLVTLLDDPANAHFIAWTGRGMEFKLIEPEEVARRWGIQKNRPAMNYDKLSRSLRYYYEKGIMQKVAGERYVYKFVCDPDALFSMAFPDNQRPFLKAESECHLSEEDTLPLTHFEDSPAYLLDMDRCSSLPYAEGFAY
# Summary of the method: as §1
# SPIC = molecular target: T2, SPIC (Homo sapiens, UniProt Q8N5J4 1-248)
# T2 sequence: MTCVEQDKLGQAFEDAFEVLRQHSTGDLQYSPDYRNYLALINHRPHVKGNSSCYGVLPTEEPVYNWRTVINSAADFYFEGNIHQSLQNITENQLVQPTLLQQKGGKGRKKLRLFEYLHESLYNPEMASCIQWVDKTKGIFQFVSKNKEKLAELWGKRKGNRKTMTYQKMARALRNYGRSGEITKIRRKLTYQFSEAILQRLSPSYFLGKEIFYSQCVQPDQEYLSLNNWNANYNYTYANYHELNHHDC
# Summary of the method: as §1
# ELF4 = ELF4 (Homo sapiens, UniProt Q99607 1-663)
# Sequence of ELF4 (Q99607 whole entry): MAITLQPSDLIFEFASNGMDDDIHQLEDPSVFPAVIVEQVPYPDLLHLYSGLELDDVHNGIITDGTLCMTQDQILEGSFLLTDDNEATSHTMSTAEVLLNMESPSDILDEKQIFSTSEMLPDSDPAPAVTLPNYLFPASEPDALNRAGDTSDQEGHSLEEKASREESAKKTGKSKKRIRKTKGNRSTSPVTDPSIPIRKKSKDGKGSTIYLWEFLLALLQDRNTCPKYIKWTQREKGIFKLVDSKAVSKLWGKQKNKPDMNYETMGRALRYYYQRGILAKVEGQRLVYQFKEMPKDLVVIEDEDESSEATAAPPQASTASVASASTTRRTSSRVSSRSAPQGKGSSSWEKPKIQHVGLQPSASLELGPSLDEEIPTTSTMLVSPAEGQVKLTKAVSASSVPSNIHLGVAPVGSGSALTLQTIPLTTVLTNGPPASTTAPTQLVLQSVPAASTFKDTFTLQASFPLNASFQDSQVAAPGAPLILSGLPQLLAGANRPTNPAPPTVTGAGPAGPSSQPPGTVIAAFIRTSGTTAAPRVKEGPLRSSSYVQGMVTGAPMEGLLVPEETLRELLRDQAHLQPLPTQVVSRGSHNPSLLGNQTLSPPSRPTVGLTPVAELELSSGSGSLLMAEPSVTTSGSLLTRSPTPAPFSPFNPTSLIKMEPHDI
# Summary of the method: as §1
# ELK4 = molecular target: T3, ELK4 (Homo sapiens, UniProt P28324-2 1-405)
# T3 sequence: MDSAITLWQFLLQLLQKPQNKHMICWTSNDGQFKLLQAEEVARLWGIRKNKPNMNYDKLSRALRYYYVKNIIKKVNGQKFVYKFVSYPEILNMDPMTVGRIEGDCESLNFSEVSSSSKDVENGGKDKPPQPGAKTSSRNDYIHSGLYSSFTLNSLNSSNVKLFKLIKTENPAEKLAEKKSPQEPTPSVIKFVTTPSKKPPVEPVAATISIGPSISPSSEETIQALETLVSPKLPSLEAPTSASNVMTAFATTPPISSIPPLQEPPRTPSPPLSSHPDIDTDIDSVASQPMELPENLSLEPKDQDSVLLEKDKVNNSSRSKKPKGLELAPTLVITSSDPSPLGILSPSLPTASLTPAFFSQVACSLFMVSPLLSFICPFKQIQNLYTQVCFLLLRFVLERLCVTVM
# Summary of the method: as §1
# ETV2 = molecular target: T4, ETV2 (Homo sapiens, UniProt O00321 1-342)
# T4 sequence: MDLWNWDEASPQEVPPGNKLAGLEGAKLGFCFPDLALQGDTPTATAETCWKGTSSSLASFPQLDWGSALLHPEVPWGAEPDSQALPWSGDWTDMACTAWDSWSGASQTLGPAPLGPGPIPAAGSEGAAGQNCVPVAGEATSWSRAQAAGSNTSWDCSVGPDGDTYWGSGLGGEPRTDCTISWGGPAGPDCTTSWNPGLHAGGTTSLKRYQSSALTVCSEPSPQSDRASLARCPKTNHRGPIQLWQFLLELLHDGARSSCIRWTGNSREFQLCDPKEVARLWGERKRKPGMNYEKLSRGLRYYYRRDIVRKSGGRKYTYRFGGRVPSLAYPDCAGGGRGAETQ
# Summary of the method: as §1
# ELF3 = molecular target: T5, ELF3 (Homo sapiens, UniProt P78545 1-371)
# T5 sequence: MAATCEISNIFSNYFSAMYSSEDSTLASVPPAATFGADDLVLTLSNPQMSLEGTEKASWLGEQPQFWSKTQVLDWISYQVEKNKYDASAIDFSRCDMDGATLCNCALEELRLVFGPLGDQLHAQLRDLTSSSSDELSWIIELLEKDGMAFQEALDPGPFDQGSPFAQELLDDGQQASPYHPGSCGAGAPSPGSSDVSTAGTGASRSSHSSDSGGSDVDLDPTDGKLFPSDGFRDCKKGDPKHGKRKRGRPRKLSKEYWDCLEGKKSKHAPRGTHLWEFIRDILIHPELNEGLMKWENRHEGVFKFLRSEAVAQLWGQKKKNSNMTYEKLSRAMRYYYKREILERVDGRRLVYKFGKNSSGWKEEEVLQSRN
# Summary of the method: as §1
# CRX = CRX (Homo sapiens, UniProt O43186 1-299)
# Sequence of CRX (O43186 whole entry): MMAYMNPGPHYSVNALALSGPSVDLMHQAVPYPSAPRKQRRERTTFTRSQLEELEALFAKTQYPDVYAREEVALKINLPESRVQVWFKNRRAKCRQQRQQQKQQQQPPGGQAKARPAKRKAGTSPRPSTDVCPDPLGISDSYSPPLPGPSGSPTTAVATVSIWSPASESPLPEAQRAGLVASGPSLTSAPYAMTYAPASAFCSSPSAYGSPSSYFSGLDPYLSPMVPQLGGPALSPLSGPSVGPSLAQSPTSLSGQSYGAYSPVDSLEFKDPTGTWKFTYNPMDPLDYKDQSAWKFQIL
# Summary of the method: as §1
# ETV1 = ETV1 (Homo sapiens, UniProt P50549 1-477)
# Sequence of ETV1 (P50549 whole entry): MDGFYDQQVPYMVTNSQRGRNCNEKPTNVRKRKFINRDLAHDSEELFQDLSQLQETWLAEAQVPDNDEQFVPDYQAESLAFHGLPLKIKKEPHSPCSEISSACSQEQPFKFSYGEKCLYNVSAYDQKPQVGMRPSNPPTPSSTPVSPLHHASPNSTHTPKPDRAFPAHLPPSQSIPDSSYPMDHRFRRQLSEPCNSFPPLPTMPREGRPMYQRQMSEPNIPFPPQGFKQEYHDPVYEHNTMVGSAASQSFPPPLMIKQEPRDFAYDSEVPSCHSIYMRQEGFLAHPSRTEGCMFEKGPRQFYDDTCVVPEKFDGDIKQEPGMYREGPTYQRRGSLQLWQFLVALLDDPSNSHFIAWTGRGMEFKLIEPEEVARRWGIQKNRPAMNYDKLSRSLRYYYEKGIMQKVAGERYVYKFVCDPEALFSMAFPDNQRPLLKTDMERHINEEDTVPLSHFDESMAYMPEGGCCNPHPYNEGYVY
# Summary of the method: as §1
# ERF = molecular target: T6, ERF (Homo sapiens, UniProt P50548 1-548)
# T6 sequence: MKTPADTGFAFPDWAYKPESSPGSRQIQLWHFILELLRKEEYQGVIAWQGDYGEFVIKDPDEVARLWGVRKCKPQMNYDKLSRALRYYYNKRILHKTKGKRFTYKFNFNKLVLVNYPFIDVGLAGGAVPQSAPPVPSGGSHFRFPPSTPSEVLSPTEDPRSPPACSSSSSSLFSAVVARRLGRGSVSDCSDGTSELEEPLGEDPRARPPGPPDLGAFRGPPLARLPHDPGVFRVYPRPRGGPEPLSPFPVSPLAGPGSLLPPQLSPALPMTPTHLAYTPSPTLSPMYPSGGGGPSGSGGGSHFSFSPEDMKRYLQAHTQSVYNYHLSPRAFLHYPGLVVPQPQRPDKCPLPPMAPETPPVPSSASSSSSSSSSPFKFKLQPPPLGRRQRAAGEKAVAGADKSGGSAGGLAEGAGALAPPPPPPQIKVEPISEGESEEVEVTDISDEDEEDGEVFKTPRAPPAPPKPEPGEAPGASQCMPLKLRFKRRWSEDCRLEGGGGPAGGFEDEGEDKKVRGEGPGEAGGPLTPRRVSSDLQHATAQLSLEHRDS
# Summary of the method: as §1
# ETV3L = molecular target: T7, ETV3L (Homo sapiens, UniProt Q6ZN32 1-361)
# T7 sequence: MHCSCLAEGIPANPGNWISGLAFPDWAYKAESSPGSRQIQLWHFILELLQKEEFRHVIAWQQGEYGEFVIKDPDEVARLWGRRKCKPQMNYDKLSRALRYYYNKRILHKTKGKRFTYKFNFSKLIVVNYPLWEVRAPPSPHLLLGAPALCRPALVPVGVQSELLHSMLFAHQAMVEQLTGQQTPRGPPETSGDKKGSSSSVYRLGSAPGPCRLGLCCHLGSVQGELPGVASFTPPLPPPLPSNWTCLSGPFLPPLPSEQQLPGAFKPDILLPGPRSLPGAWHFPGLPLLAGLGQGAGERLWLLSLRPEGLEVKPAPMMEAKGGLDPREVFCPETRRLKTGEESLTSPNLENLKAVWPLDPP
# Summary of the method: as §1
# ETS2 = molecular target: T8, ETS2 (Homo sapiens, UniProt P15036 1-469)
# T8 sequence: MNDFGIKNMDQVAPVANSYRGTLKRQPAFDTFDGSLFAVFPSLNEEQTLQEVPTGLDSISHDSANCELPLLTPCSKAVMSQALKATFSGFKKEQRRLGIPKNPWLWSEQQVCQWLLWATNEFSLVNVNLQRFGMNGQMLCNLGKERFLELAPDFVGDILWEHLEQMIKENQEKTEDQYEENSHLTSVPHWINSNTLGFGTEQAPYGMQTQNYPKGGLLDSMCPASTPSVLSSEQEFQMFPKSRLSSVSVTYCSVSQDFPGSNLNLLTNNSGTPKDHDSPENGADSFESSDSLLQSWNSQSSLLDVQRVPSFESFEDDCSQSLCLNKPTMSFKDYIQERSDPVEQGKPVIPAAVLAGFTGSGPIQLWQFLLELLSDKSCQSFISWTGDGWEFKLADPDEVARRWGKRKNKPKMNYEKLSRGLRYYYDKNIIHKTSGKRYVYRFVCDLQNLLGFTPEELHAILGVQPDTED
# Summary of the method: as §1
# SPDEF = molecular target: T9, SPDEF (Homo sapiens, UniProt O95238 1-335)
# T9 sequence: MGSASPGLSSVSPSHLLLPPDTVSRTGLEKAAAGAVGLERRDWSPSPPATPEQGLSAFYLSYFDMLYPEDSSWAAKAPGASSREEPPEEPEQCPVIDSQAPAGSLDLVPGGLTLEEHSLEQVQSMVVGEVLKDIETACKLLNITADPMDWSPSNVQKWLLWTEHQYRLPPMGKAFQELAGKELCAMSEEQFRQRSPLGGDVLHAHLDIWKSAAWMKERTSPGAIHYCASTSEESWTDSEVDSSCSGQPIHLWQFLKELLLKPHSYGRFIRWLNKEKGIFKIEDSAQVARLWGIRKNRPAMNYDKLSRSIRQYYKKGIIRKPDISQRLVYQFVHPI
# Summary of the method: as §1
# ETV7 = molecular target: T10, ETV7 (Homo sapiens, UniProt Q9Y603 1-341)
# T10 sequence: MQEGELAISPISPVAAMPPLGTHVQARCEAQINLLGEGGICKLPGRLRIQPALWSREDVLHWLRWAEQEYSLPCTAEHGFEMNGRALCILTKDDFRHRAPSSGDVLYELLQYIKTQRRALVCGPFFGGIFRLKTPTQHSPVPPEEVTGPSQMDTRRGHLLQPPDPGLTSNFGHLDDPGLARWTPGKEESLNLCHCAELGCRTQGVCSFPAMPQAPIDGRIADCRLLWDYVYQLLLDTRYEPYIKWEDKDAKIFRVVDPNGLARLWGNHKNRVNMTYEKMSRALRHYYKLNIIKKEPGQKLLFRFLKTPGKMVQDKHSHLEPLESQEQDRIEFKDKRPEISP
# Summary of the method: as §1
# ELF5 = molecular target: T11, ELF5 (Homo sapiens, UniProt Q9UKW6-2 1-255)
# T11 sequence: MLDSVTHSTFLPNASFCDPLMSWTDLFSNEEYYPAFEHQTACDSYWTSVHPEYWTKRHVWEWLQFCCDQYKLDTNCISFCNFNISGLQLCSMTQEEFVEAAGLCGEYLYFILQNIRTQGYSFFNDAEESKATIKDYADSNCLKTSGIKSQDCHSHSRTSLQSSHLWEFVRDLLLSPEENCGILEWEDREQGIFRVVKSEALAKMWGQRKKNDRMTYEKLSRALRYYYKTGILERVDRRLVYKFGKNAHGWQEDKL
# Summary of the method: as §1
# ETV3 = molecular target: T12, ETV3 (Homo sapiens, UniProt P41162-2 1-143)
# T12 sequence: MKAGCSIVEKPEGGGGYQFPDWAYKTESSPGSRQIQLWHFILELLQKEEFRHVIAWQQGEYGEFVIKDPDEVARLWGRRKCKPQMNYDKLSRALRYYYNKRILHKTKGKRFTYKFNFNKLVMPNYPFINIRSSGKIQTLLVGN
# Summary of the method: as §1
# ETV6 = ETV6 (Homo sapiens, UniProt P41212 1-452)
# Sequence of ETV6 (P41212 whole entry): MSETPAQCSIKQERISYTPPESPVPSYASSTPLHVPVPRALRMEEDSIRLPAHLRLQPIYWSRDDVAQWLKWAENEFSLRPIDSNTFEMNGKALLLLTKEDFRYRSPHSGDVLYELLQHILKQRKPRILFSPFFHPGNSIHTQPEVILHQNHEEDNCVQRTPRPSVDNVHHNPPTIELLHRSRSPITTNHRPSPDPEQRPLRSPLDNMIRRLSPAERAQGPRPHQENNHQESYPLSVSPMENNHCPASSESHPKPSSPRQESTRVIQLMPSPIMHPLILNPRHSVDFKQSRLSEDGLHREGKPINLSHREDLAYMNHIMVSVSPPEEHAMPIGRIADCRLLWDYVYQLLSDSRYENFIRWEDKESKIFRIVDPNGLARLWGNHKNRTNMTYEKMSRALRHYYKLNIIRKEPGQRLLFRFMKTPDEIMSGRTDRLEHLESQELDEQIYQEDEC
# Summary of the method: as §1
Sequence,binding signal (FEV),binding signal (ETV5),binding signal (SPIC),binding signal (ELF4),binding signal (ELK4),binding signal (ETV2),binding signal (ELF3),binding signal (CRX),binding signal (ETV1),binding signal (ERF),binding signal (ETV3L),binding signal (ETS2),binding signal (SPDEF),binding signal (ETV7),binding signal (ELF5),binding signal (ETV3),binding signal (ETV6)
GCCTCC,"1.32 fold enrichment (6-mer frequency, TF over GST control)","1.31 fold enrichment (6-mer frequency, TF over GST control)","1.38 fold enrichment (6-mer frequency, TF over GST control)","1.34 fold enrichment (6-mer frequency, TF over GST control)","1.22 fold enrichment (6-mer frequency, TF over GST control)","1.29 fold enrichment (6-mer frequency, TF over GST control)","1.24 fold enrichment (6-mer frequency, TF over GST control)","1.03 fold enrichment (6-mer frequency, TF over GST control)","1.25 fold enrichment (6-mer frequency, TF over GST control)","1.39 fold enrichment (6-mer frequency, TF over GST control)","1.27 fold enrichment (6-mer frequency, TF over GST control)","1.27 fold enrichment (6-mer frequency, TF over GST control)","1.3 fold enrichment (6-mer frequency, TF over GST control)","1.29 fold enrichment (6-mer frequency, TF over GST control)","1.29 fold enrichment (6-mer frequency, TF over GST control)","1.24 fold enrichment (6-mer frequency, TF over GST control)","1.16 fold enrichment (6-mer frequency, TF over GST control)"
TACAGG,"1.23 fold enrichment (6-mer frequency, TF over GST control)","1.24 fold enrichment (6-mer frequency, TF over GST control)","1.2 fold enrichment (6-mer frequency, TF over GST control)","1.14 fold enrichment (6-mer frequency, TF over GST control)","1.26 fold enrichment (6-mer frequency, TF over GST control)","1.15 fold enrichment (6-mer frequency, TF over GST control)","1.15 fold enrichment (6-mer frequency, TF over GST control)","1.08 fold enrichment (6-mer frequency, TF over GST control)","1.15 fold enrichment (6-mer frequency, TF over GST control)","1.1 fold enrichment (6-mer frequency, TF over GST control)","1.27 fold enrichment (6-mer frequency, TF over GST control)","1.08 fold enrichment (6-mer frequency, TF over GST control)","1.39 fold enrichment (6-mer frequency, TF over GST control)","1.12 fold enrichment (6-mer frequency, TF over GST control)","1.22 fold enrichment (6-mer frequency, TF over GST control)","1.18 fold enrichment (6-mer frequency, TF over GST control)","1.19 fold enrichment (6-mer frequency, TF over GST control)"
